Assay results taken from PubChem BioAssay (EPA / NIEHS).
Inconclusive results are not listed. Active and inactive are the calls of the source. Rule for the calls, unless noted: active = hit-call score of the fitted dose curve at least 0.9, where 1 is the maximum; inactive = score below 0.9.

Legend:
[1] = read-out: matrix metalloproteinase-10 (MMP10), MMP10 (gene 4319); test: LTEA_HepaRG_MMP10: Life Technologies and Expression Analysis (LTEA) Assay for matrix metalloproteinase-10 (MMP10) using HepaRG (AID 2283517); details: mRNA level, 48 h; actives raise or lower the signal
Summary of the method: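 Transcript levels come from Fluidigm qRT-PCR normalized to three housekeeping genes, with curves fitted bidirectionally against 0.5% DMSO. Human HepaRG cells were dosed for 48 hours at concentrations up to 100 uM.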

[2] = read-out: MYC, MYC (gene 4609); test: LTEA_HepaRG_MYC: Life Technologies and Expression Analysis (LTEA) Assay for MYC using HepaRG (AID 2283518); details: mRNA level, 48 h; actives raise or lower the signal
Summary of the method: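 qRT-PCR read-out of MYC transcript (Fluidigm TaqMan, housekeeping-normalized) after 48 h chemical exposure of HepaRG cells; eight concentrations, top 100 uM, half-log steps. Bidirectional curve fitting against 0.5% DMSO vehicle baseline.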

[3] = read-out: matrix metalloproteinase-3 (MMP3), MMP3 (gene 4314); test: LTEA_HepaRG_MMP3: Life Technologies and Expression Analysis (LTEA) Assay for matrix metalloproteinase-3 (MMP3) using HepaRG (AID 2283519); details: mRNA level, 48 h; actives raise or lower the signal
Summary of the method: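 qRT-PCR read-out of MMP3 mRNA (normalised to three housekeeping genes) in HepaRG liver cells after 48 h chemical exposure; 8-point half-log series, top 100 uM, 0.5% DMSO vehicle. Bidirectional curve fitting against DMSO baseline.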

[4] = read-out: Paternally Expressed 10 (PEG10), PEG10 (gene 23089); test: LTEA_HepaRG_PEG10: Life Technologies and Expression Analysis (LTEA) Assay for Paternally Expressed 10 (PEG10) using HepaRG (AID 2283520); details: mRNA level, 48 h; actives raise or lower the signal
Summary of the method: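 After 48 h exposure of differentiated HepaRG cells (0.5% DMSO vehicle, eight concentrations up to 100 uM, duplicates), PEG10 mRNA was measured by TaqMan qRT-PCR. Values were normalised to endogenous control genes and analysed bidirectionally against vehicle.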

[5] = read-out: Nuclear factor NF-kappa-B p105 subunit (Homo sapiens) (UniProt P19838); test: LTEA_HepaRG_NFKB1: Life Technologies and Expression Analysis (LTEA) Assay for Nuclear Factor Kappa B Subunit 1 (NFKB1) using HepaRG (AID 2283521); details: mRNA level, 48 h; actives raise or lower the signal;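 note: differentiated human HepaRG liver cells in serum-free induction medium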
Summary of the method: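 Human HepaRG cells receive eight half-log concentrations, highest 100 uM, for 48 h. NFKB1 expression is then quantified by qRT-PCR and analysed for up- or down-regulation relative to 0.5% DMSO vehicle.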

[6] = read-out: Phosphatase and tensin (PTEN), PTEN (gene 5728); test: LTEA_HepaRG_PTEN: Life Technologies and Expression Analysis (LTEA) Assay for Phosphatase and tensin (PTEN) using HepaRG (AID 2283523); details: mRNA level, 48 h; actives raise or lower the signal
Summary of the method: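 HepaRG, 48 h exposure, 8-pt half-log series from 100 uM top, 0.5% DMSO vehicle, duplicates. Readout: Fluidigm qRT-PCR of PTEN transcript; housekeeping normalization (ACTB, GAPDH, POLR2A). Gain or loss fitted relative to DMSO baseline.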

[7] = read-out: solute carrier (SLC22A1), SLC22A1 (gene 6580); test: LTEA_HepaRG_SLC22A1: Life Technologies and Expression Analysis (LTEA) Assay for solute carrier (SLC22A1) using HepaRG (AID 2283524); details: mRNA level, 48 h; actives raise or lower the signal;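 for AC50: differentiated human HepaRG liver cells in serum-free induction medium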
Summary of the method: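 qRT-PCR readout (TaqMan, Fluidigm arrays) of SLC22A1 transcript, normalized to three housekeeping genes; bidirectional curve fit relative to 0.5% DMSO vehicle. Differentiated human HepaRG cells, 48 h chemical exposure, top concentration 100 uM, half-log steps, eight points.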

[8] = read-out: Nuclear factor erythroid 2-related factor 2 (Homo sapiens) (UniProt Q16236); test: LTEA_HepaRG_NFE2L2: Life Technologies and Expression Analysis (LTEA) Assay for Nuclear factor erythroid 2-related factor 2 (NFE2L2) Transcription Factor using HepaRG (AID 2283527); details: mRNA level, 48 h; actives raise or lower the signal;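 note: TaqMan qRT-PCR transcript level normalised to ACTB GAPDH and POLR2A housekeeping genes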
Summary of the method: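 HepaRG, 48 h dosing, 8-pt half-log series from 100 uM in 0.5% DMSO, duplicates. Read-out: NFE2L2 mRNA by qRT-PCR (ACTB/GAPDH/POLR2A normalization). Bidirectional curve fit vs DMSO baseline.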

[9] = read-out: succinate dehydrogenase complex iron sulfur subunit B (SDHB), SDHB (gene 6390); test: LTEA_HepaRG_SDHB: Life Technologies and Expression Analysis (LTEA) Assay for succinate dehydrogenase complex iron sulfur subunit B (SDHB) using HepaRG (AID 2283528); details: mRNA level, 48 h; actives raise or lower the signal
Summary of the method: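 A human HepaRG culture in serum-free induction medium received test chemicals for 48 h over an eight-point range capped at 100 uM. SDHB expression change was quantified by qRT-PCR.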

[10] = read-out: Signal transducer and activator of transcription 3 (Homo sapiens) (UniProt P40763); test: LTEA_HepaRG_STAT3: Life Technologies and Expression Analysis (LTEA) Assay for Signal transducer and activator of transcription (STAT3) using HepaRG (AID 2283529); details: mRNA level, 48 h; actives raise or lower the signal
Summary of the method: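 HepaRG, 48 h exposure, 8-pt half-log series (top 100 uM), 0.5% DMSO vehicle, duplicates. Readout: STAT3 transcript by Fluidigm qRT-PCR, housekeeping-normalized; bidirectional fit vs DMSO baseline.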

[11] = read-out: sulfotransferase 2A1 (SULT2A1), SULT2A1 (gene 6822); test: LTEA_HepaRG_SULT2A1: Life Technologies and Expression Analysis (LTEA) Assay for sulfotransferase 2A1 (SULT2A1) using HepaRG (AID 2283531); details: mRNA level, 48 h; actives raise or lower the signal
Summary of the method: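 HepaRG, 48 h chemical exposure, 8-pt half-log curve from 100 uM in 0.5% DMSO, duplicates. Readout: TaqMan qRT-PCR of SULT2A1 mRNA, housekeeping-normalized. Bidirectional fit vs DMSO baseline.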

[12] = read-out: Transforming Growth Factor (TGFB1), TGFB1 (gene 7040); test: LTEA_HepaRG_TGFB1: Life Technologies and Expression Analysis (LTEA) Assay for Transforming Growth Factor (TGFB1) Transporter using HepaRG (AID 2283533); details: mRNA level, 48 h; actives raise or lower the signal
Summary of the method: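 qRT-PCR readout of TGFB1 transcript in HepaRG lysates, normalized to three housekeeping genes; gain or loss of signal fitted relative to 0.5% DMSO vehicle. Exposure: 48 h, 8-point curve from 100 uM, duplicate wells.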

[13] = read-out: TIMP1, TIMP1 (gene 7076); test: LTEA_HepaRG_TIMP1: Life Technologies and Expression Analysis (LTEA) Assay for TIMP1 using HepaRG (AID 2283534); details: mRNA level, 48 h; actives raise or lower the signal
Summary of the method: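 HepaRG, 48 h exposure, 8-pt half-log series from 100 uM in 0.5% DMSO, duplicates; TIMP1 transcript by Fluidigm qRT-PCR, housekeeping-normalized; bidirectional curve fit vs DMSO baseline.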

[14] = read-out: Tumor necrosis factor receptor 1 (TNFRSF1A), TNFRSF1A (gene 7132); test: LTEA_HepaRG_TNFRSF1A: Life Technologies and Expression Analysis (LTEA) Assay for Tumor necrosis factor receptor 1 (TNFRSF1A) using HepaRG (AID 2283535); details: mRNA level, 48 h; actives raise or lower the signal
Summary of the method: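 HepaRG, 48 h plating then 48 h chemical exposure, serum-free induction media; 8-pt CRC from 100 uM, half-log, 0.5% DMSO vehicle, duplicates. Readout: TaqMan qRT-PCR (Fluidigm), housekeeping-gene normalized; bidirectional fit vs DMSO.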

[15] = read-out: Thyroid Hormone Responsive (THRSP), THRSP (gene 7069); test: LTEA_HepaRG_THRSP: Life Technologies and Expression Analysis (LTEA) Assay for Thyroid Hormone Responsive (THRSP) using HepaRG (AID 2283536); details: mRNA level, 48 h; actives raise or lower the signal
Summary of the method: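 qRT-PCR read-out (Fluidigm TaqMan), housekeeping-normalized (ACTB/GAPDH/POLR2A). HepaRG, 48 h chemical exposure, 8-pt half-log series from 100 uM in 0.5% DMSO, duplicates. Bidirectional curve fit vs 0.5% DMSO baseline.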

[16] = read-out: UDP glucuronosyltransferase (UGT1A6), UGT1A6 (gene 54578); test: LTEA_HepaRG_UGT1A6: Life Technologies and Expression Analysis (LTEA) Assay for UDP glucuronosyltransferase (UGT1A6) using HepaRG (AID 2283539); details: mRNA level, 48 h; actives raise or lower the signal
Summary of the method: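 qRT-PCR readout of UGT1A6 mRNA (normalized to ACTB/GAPDH/POLR2A) in differentiated HepaRG cells after 48 h chemical exposure; 8 concentrations, top 100 uM, half-log steps, 0.5% DMSO. Bidirectional curve fit relative to DMSO baseline.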

[17] = read-out: X-box binding protein 1 (XBP1), XBP1 (gene 7494); test: LTEA_HepaRG_XBP1: Life Technologies and Expression Analysis (LTEA) Assay for X-box binding protein 1 (XBP1) using HepaRG (AID 2283540); details: mRNA level, 48 h; actives raise or lower the signal
Summary of the method: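 HepaRG, 48 h exposure, 8-pt half-log CRC top 100 uM, 0.5% DMSO vehicle, duplicates. Readout: TaqMan qRT-PCR of XBP1 mRNA, housekeeping-normalised (ACTB/GAPDH/POLR2A); bidirectional fit vs DMSO baseline.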

[18] = ATG_XTT_Cytotoxicity: Cytotoxicity Assessment in the Attagene TRANS-FACTORIAL HepG2 Assay (AID 2283584; active = hit-call score of the fitted dose curve at least 0.9, where 1 is the maximum)
Summary of the method: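 XTT readout of cell number in transfected HepG2 cells, 24 h post-dosing; DMSO serves as negative control and baseline, with activity taken as loss of viability signal.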

[19] = read-out: Cellular tumor antigen p53 (Homo sapiens) (UniProt P04637); test: LTEA_HepaRG_TP53: Life Technologies and Expression Analysis (LTEA) Assay for Tumor Protein P53 (TP53) using HepaRG (AID 2283537); details: mRNA level, 48 h; actives raise or lower the signal
Summary of the method: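 Gain or loss of TP53 mRNA signal is scored relative to 0.5% DMSO after 48 h chemical treatment of HepaRG liver cells, tested in duplicate at eight half-log concentrations up to 100 uM.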

[20] = TOX21_p53_BLA_p2_viability: Viability Assessment in the Tox21 HCT-116 p53 Agonism Beta-lactamase Assay, Phase 2 (AID 2283591; active = hit-call score of the fitted dose curve at least 0.9, where 1 is the maximum;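 note: compound exposure lasted 16 h at 37 °C; actives lower the ATP signal meaning cytotoxicity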)
Summary of the method: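 HCT116 p53-bla cells, 4000/well, dosed after 5 h plating (217-fold dilution of DMSO stocks) and incubated 16 h at 37C. Viability taken as cellular ATP by CellTiter-Glo luminescence after 30 min RT; signal loss marks cytotoxicity.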

Measured: AC50

Signal transducer and activator of transcription 3 (Homo sapiens), sequence (P40763 whole entry, looked up): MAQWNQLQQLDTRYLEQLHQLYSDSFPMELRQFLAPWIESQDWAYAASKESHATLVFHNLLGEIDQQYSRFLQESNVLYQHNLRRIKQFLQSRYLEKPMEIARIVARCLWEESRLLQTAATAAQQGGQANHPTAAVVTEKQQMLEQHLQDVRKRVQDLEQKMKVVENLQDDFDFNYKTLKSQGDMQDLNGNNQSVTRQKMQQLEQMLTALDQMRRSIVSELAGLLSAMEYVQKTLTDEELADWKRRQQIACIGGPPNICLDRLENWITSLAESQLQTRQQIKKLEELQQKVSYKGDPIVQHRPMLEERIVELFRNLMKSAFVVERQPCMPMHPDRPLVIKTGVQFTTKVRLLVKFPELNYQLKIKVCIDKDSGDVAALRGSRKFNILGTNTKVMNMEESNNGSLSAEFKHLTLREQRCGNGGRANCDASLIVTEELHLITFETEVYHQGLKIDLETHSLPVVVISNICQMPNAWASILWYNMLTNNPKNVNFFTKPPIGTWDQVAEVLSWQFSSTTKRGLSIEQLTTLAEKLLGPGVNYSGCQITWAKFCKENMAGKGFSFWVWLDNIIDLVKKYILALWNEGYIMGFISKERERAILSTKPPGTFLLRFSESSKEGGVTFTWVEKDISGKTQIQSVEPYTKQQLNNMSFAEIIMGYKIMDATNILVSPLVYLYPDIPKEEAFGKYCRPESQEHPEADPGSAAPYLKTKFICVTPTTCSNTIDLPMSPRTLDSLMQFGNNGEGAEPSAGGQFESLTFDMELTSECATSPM
Cellular tumor antigen p53 (Homo sapiens), sequence (P04637 whole entry, looked up): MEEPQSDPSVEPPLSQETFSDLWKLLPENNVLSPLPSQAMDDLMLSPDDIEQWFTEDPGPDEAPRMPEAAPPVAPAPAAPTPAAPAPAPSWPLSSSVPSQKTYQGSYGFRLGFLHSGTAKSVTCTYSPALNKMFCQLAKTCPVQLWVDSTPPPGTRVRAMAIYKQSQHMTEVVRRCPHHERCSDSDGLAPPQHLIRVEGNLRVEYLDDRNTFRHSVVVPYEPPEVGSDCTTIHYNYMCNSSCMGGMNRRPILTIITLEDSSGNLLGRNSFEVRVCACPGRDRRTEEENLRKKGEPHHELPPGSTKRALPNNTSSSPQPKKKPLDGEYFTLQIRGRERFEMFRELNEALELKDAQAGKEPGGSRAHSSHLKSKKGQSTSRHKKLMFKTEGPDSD
Nuclear factor erythroid 2-related factor 2 (Homo sapiens), sequence (Q16236 whole entry, looked up): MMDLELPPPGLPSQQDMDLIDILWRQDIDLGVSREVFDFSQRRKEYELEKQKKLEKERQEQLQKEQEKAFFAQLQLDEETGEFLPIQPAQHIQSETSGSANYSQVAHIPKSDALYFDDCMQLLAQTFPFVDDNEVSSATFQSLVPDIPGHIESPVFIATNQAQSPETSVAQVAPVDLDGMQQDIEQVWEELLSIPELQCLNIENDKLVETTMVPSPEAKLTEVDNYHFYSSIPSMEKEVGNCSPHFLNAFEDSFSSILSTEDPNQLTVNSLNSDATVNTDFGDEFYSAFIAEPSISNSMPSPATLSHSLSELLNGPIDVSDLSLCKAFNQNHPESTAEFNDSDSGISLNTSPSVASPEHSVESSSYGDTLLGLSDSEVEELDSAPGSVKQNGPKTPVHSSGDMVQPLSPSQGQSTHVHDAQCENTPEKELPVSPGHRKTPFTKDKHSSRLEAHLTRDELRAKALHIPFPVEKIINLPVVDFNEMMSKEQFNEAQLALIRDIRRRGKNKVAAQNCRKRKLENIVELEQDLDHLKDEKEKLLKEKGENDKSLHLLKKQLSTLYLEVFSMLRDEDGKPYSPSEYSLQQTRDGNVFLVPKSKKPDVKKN
Nuclear factor NF-kappa-B p105 subunit (Homo sapiens), sequence (P19838 whole entry, looked up): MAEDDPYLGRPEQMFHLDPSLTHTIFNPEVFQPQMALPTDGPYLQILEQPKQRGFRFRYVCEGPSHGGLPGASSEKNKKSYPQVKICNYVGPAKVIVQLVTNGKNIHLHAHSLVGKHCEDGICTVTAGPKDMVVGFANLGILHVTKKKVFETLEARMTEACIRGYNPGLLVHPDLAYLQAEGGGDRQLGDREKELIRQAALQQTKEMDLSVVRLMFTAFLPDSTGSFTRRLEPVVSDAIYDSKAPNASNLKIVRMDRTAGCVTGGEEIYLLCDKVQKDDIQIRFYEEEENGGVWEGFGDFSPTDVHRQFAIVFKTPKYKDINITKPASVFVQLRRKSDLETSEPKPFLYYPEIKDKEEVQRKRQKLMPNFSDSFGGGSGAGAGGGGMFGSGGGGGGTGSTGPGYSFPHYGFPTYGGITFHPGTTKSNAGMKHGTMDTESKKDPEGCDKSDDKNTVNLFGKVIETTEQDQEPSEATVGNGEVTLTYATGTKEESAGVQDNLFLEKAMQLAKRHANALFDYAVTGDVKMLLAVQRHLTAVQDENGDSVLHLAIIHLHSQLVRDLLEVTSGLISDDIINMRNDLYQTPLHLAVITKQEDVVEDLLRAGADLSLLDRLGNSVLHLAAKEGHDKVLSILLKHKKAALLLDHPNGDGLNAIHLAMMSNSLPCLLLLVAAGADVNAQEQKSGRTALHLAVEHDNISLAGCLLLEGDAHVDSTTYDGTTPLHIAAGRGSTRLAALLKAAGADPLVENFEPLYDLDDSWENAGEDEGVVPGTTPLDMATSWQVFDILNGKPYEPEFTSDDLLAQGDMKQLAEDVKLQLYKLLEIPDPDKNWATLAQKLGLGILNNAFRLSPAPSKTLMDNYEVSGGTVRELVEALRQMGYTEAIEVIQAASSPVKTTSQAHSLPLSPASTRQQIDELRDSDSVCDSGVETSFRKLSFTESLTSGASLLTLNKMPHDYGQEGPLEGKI

CCC(C)c1ccccc1O (stereo not drawn)
not listed: [19] | [20]
inactive: all other assays above

Cc1ccc(C(=O)c2ccccc2)cc1
inactive: [18]

O=C(CCCN1CCC(O)(c2ccc(Cl)cc2)CC1)c1ccc(F)cc1
active: [1] 82.4 µM | [2] 73.6 µM | [3] 12.5 µM | [7] 85.5 µM | [11] 95.2 µM | [12] 73.6 µM | [14] 82.1 µM | [19] 79.1 µM | [16] 76.1 µM
inactive: [4] | [6] | [9] | [10] | [13] | [15] | [17] | [18] | [20]

NNC(=O)CCCCC(=O)NN
inactive: [18]
